# Whole data set: some 2,300 compounds, median “plate-normalized OD600 growth (mean of duplicates)” near 0.29, cut for the lowest 2% near 0.22. For the sample, the lowest values were picked, then their nearest neighbours and some compounds at random.
# Test system: Escherichia coli BW25113
# Experiment: plate-normalized OD600 growth (mean of duplicates) (OD600 (normalized)); higher = more growth (less inhibition)
# Conditions: 10 µM
# Description: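 E. coli BW25113 in LB (100 µl, 96-well, no shaking) was exposed to 10 µM of each compound from a ~30,000-member library and grown at 37°C for 24 h or 15°C for 48 h, in duplicate. Growth was read as OD600 and the duplicate ODs were normalized across screening plates to correct plate-to-plate variation. Hits were >3σ below the mean OD600 at 15°C and <2σ below the mean at 37°C.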
SMILES,"plate-normalized OD600 growth (temperature: 15°C, 48 h)","plate-normalized OD600 growth (temperature: 37°C, 24 h)"
CC(=O)Nc1ccc(NC(=O)CSc2nnc(NS(C)(=O)=O)s2)cc1,0.252,0.63
Cc1sc(NC(=O)c2cc3ccccc3oc2=O)nc1-c1ccc(-c2ccccc2)cc1,0.253,0.625
Cc1ccc(C=Nc2ccc(-c3ccc(N=Cc4ccc(C)o4)c(C)c3)cc2C)o1,0.224,0.622
Cc1cccc(-n2c(C)cc(C=Nc3ccc(Cl)cc3O)c2C)c1,0.249,0.613
CCOc1ccc(-c2[nH]nc3c2C2(C(=O)Nc4ccc(C)c(Br)c42)C(C#N)=C(N)O3)cc1 (stereo unspecified),0.245,0.6
Cc1nnn(-c2nonc2N)c1C(=O)NNC(=O)c1ccc(Cl)c(Cl)c1,0.243,0.606
O=C(COc1ccc(/C=N/NC(=O)CO)cc1)NCC1CCCO1 (stereo unspecified),0.227,0.668
N=c1c(S(=O)(=O)c2ccccc2)c(N)c(CO)c2sc3ccccc3n12,0.236,0.601
O=C(CSc1nc2ccccc2s1)Nc1cccn2cc(-c3ccccc3)nc12,0.263,0.614
COc1ccccc1Oc1ccc(C(F)(F)F)cc1NC(=O)NC(=O)c1ccccc1F,0.265,0.619
CC(Oc1ccccc1)C(=O)Nc1ccc(Cl)cc1 (stereo unspecified),0.222,0.64
O=[N+]([O-])c1cnc(Sc2n[nH]c(-c3cccs3)n2)s1,0.225,0.607
CCOC(=O)COc1nc(-c2ccccc2)cc(-c2ccccc2)c1C#N,0.251,0.629
CCN=C(NCC)SC1CC(=O)N(c2ccc(C(=O)O)cc2)C1=O (stereo unspecified),0.246,0.617
COc1ccc(C(=O)N2CCN(c3c(C)cccc3C)CC2)cc1OC,0.257,0.622
COc1cc(O)ccc1/C=N/NC(=O)c1cccc([N+](=O)[O-])c1,0.248,0.614
CCOC(=O)c1cnn(-c2ccc(NS(=O)(=O)c3ccc(Cl)cc3)cc2)c1C(F)(F)F,0.233,0.609
Cc1ccc(N2CC(=O)N(/N=C/c3ccc(F)cc3)C2=S)cc1,0.232,0.63
CCOC(=O)C(=CNNS(=O)(=O)c1cc(C(F)(F)F)cc(C(F)(F)F)c1)C(=O)OCC,0.246,0.602
CCOc1cc(/C=N/n2cnc3sc4c(c3c2=O)CCCC4)cc(Br)c1OCc1ccc(Cl)cc1,0.245,0.619
Cc1cc(C(O)(C(F)(F)F)C(F)(F)F)cc(C)c1O,0.249,0.618
CC(=O)c1cnn(-c2ccccc2)c1C,0.259,0.623
COc1cc(C=NCc2ccco2)ccc1O,0.242,0.622
CCc1ccc(NC(=O)CSc2nnc3n(N)cnn23)cc1,0.238,0.609

SMILES,"plate-normalized OD600 growth (temperature: 15°C, 48 h)","plate-normalized OD600 growth (temperature: 37°C, 24 h)"
CCCCOc1cc(C(=O)O)ccc1OC,0.261,0.64
CCc1nc(N)c(C#N)c(-c2ccccc2)c1C,0.239,0.61
Cc1oc(CC(C)C)cc1C(=O)Nc1cccc(C(=O)O)c1,0.255,0.643
O=C1/C(=C\c2ccc(Cl)cc2Cl)N=C(c2ccccc2)N1C1CC1,0.241,0.577
CCN1CCN(CCC(=O)Nc2ccccc2)CC1,0.228,0.624
O=C1CC(NCc2ccco2)C(=O)N1c1ccc(OC(F)(F)Cl)cc1 (stereo unspecified),0.268,0.642
COc1ccc(S(=O)(=O)N(Cc2ccccc2)c2ccccc2C(=O)N/N=C(\C)c2ccccc2O)cc1,0.259,0.618
COCc1cc(C)c2c(n1)sc1c2nc(C)n2c3ccccc3nc12,0.244,0.619
c1ccc(OCCOc2ccccn2)nc1,0.25,0.612
O=C(COc1ccc(C(F)(F)F)cc1[N+](=O)[O-])Nc1cccc(C(F)(F)F)c1,0.264,0.633
CC(=O)N(CC(=O)Nc1ccc(C)cc1)c1ccccc1,0.214,0.646
NC(N)=Nc1nc(-c2cc(Cl)sc2Cl)cs1,0.242,0.607
N#CC1=C2N=C(N)c3c(sc4c3CCCC4)N2C2=C(C(=O)CCC2)C1c1cccnc1 (stereo unspecified),0.246,0.624
O=[N+]([O-])c1ccc(-c2ncn[nH]2)cc1,0.209,0.607
Cc1nnsc1C(=O)Nc1ccc(CN2CCS(=O)(=O)CC2)cc1,0.244,0.614
Cc1cc2c(cc1C)CN(c1ccc(C(=O)N/N=C/c3ccccc3O)cc1)C2,0.25,0.63
CC(=O)C1=C(Nc2ccc(C)cc2)CC(C)(O)C(C(C)=O)C1c1ccc(F)cc1 (stereo unspecified),0.208,0.598
CCOC(=O)c1ccc(-c2ccc(/C=C(\C#N)C(=O)NC3CCCCC3)o2)cc1,0.241,0.604
CCC(C)(C)C1CCc2sc3nc[nH]c(=O)c3c2C1 (stereo unspecified),0.248,0.626
CCN(CC)C(=O)NC(=O)c1c(C)cc(Cl)nc1Cl,0.243,0.63
O=C(COc1ccccc1[N+](=O)[O-])Nc1ccccn1,0.24,0.619
O=C(Nc1ccc(Cl)cc1Cl)c1cnccn1,0.245,0.607
O=c1nc(-c2ccccc2)nc(-c2ccccc2)[nH]1,0.26,0.617
CC(C(=O)O)C(=O)c1cc(Cl)c(Cl)cc1Cl (stereo unspecified),0.215,0.63

SMILES,"plate-normalized OD600 growth (temperature: 15°C, 48 h)","plate-normalized OD600 growth (temperature: 37°C, 24 h)"
O=C(O)c1cccc(N=Cc2ccc(OCc3ccc(F)cc3)cc2)c1,0.225,0.684
CC12CCC(C1)C(C)(C)C2NC(=O)c1cccs1 (stereo unspecified),0.26,0.639
COc1cc(C(=S)N2CCCCC2)ccc1OC(=O)c1ccccc1,0.00796,0.606
Cc1noc(N)c1C(N)=S,0.247,0.612
CSCCC(NC(=O)c1ccccc1)C(=O)OCC(=O)Nc1ccccc1C#N (stereo unspecified),0.236,0.619
O=C(CNC(=O)C(c1ccccc1)c1ccccc1)N/N=C/c1cc(Br)ccc1O,0.237,0.617
COC(=O)CSc1nc(N)cc(=O)[nH]1,0.247,0.605
O=C(NCCSC1CCCCC1)c1ccco1,0.221,0.633
CN1N=C(SCc2ccc(Cl)cc2Cl)Sc2c1cnn(C)c2=O,0.25,0.591
N#CCC(=O)N(Cc1ccccc1F)C(=O)NC1CCCCC1,0.263,0.647
N#CCS(=O)(=O)c1cccs1,0.217,0.626
CCCCCCCCNC(=O)C(=O)Nc1cccc(F)c1,0.244,0.564
CC(C)(C)S(=O)(=O)/C(C#N)=C/N1CCCCC1,0.267,0.62
O=C(O)c1ccc(Br)c(NC(=O)C2C3C=CC(C3)C2C(=O)O)c1 (stereo unspecified),0.248,0.604
Cc1cc(C=Nc2ccc(Cl)c(O)c2)c(C)n1-c1ccc(Cl)cc1,0.248,0.605
Cc1nc(Nc2ccc(F)cc2)c2oc3ccccc3c2n1,0.245,0.613
O=C(NC1Cc2ccccc2C1)c1cncc(Br)c1,0.281,0.658
O=C(Nc1ccc(F)c(Cl)c1)c1ccc(N2C(=O)/C(=C/c3ccccc3)N=C2c2ccccc2)cc1,0.238,0.653
Cc1c(Br)sc2ccc(Cl)cc12,0.247,0.612
COc1cc2c(cc1OC)C(C)N(S(=O)(=O)c1cn(C)c(C)n1)CC2 (stereo unspecified),0.245,0.611
Cc1ccc2nc(Cl)c(C=Nc3ccccn3)cc2c1,0.226,0.611
CCOc1ccc(-n2nc3ccc(NC(=O)COc4ccccc4C)cc3n2)cc1,0.235,0.616
CC(C)c1ncc(C(O)c2cccc3ccccc23)n1C (stereo unspecified),0.249,0.63
Cc1nn(CC(=O)NNC(=O)COc2ccc(Cl)cc2Cl)c(C)c1Br,0.235,0.607

SMILES,"plate-normalized OD600 growth (temperature: 15°C, 48 h)","plate-normalized OD600 growth (temperature: 37°C, 24 h)"
COc1ccc(Nc2nc(N/N=C/c3ccc(-c4cccc(C(=O)O)c4)o3)nc(Nc3ccccc3)n2)cc1,0.226,0.634
NS(=O)(=O)c1ccc(CCn2c(-c3ccc(S(=O)(=O)N4CCCC4)cc3)csc2=Nc2cccc(C(F)(F)F)c2)cc1,0.257,0.65
Cc1cc(=O)oc2n[nH]c(-c3ccccc3)c12,0.258,0.64
Nc1c(C(=O)c2ccc(Br)cc2)sc2nc(-c3cccs3)cc(C(F)(F)F)c12,0.142,0.578
CC(C)CSc1ncnc2scc(-c3ccccc3)c12,0.235,0.631
C=CCn1c(C(O)c2ccccc2)n[nH]c1=S (stereo unspecified),0.247,0.613
Cc1cc(NC(=NS(=O)(=O)c2ccc(Br)cc2)c2ccccc2)cc(C)c1O,0.251,0.652
O=c1[nH]nc(-c2ccc(N3CCN(CCO)CC3)c([N+](=O)[O-])c2)c2ccccc12,0.242,0.616
CC(C)(C)OC(=O)NC1CCN(C(=O)c2ccc(Cl)cc2Cl)CC1,0.244,0.629
Cc1onc(-c2ccccc2Cl)c1C(=O)Nc1ccc(S(=O)(=O)Nc2nccs2)cc1,0.246,0.614
Nc1c(C(=O)c2ccc(Br)cc2)sc2nc(-c3ccccc3)cc(-c3ccccc3)c12,0.256,0.621
COc1c(Cl)cnc(Cl)c1C(N)=O,0.265,0.636
O=C(NNC(=O)c1ccccc1OCc1ccccc1)c1ccc(Cl)c(Cl)c1,0.216,0.606
COc1cc(NC(=S)N2CCN(c3ccccc3OC)CC2)c(OC)cc1Cl,0.231,0.614
Cc1ccc(NC(=O)CCN2CCN(c3ccccc3)CC2)cc1,0.26,0.612
O=c1[nH]c2cccnc2[nH]c1=O,0.233,0.617
c1ccc2c(c1)OCCCOc1ccccc1OCCCO2,0.251,0.607
NC(N)=NS(=O)(=O)c1ccc(NC(=O)C2CCCCC2)cc1,0.256,0.628
COc1ccccc1N=C(N)SCc1ccccc1,0.236,0.606
COc1cccc(C2C3=C(CC(C)(C)CC3=O)OC(N)=C2[N+](=O)[O-])c1 (stereo unspecified),0.246,0.619
O=S(=O)(c1cc(Br)c(Br)s1)N1CCCCC1,0.262,0.63

# Source: the supplement of paper PMC4371806
